# Data taken from the supplement of paper PMC11417369.
# ± gives the standard deviation of the averaged measurements. Whole data set: some 25,000 sequences, median “ln(normalized median fluorescence intensity)” near 8.6, cut for the highest 2% near 10. For the sample, the highest values were picked, then their nearest neighbours and some sequences at random.
# System: PfAP2-EXP AP2 domain (GST-tagged)
# Assay: gcPBM binding intensity (ln(normalized median fluorescence intensity)); higher = stronger DNA binding
# Outline: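 GST-tagged P. falciparum DNA-binding domains produced in E. coli were incubated for 1 h on an Agilent 4 × 180k array of primer-extended double-stranded 36-bp intergenic genomic probes with negative controls. Binding intensity is the highest Masliner-normalised natural-log median intensity across replicate spots of either probe orientation, with bound protein detected by Alexa488 anti-GST antibody at 488 nm.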
row,Sequence,gcPBM binding intensity (ln)
1,TTTTATTTTTTATTTGCACACAATATGTAAAAAAAT [CACACA_site2927],8.71 ± 0.16
2,TCTTGTCTACCTTGTATTTAATATTTACATATATAA [TGCATGCA_negctrl_site320],8.95 ± 0.4
3,CACCCACCCACATACACACACATACACATATATATA [CACACA_site1722],9.3 ± 0.45
4,TATATATTTATATATGCATGTACATTTTTATTTATT [TGCATGCA_site1048],8.82 ± 0.25
5,TAAAAAAAAACATATACACACAAAAACGTACACATA [CACACA_site1354],8.86 ± 0.36
6,ATATCTTAAATTATTTGTACATATATATATATATAT [XGTACX_site8034],10.3 ± 0.27
7,ACATATTTTATTTTTTGTACACATATATTATTTTTT [XGTACX_site6528],8.99 ± 0.42
8,ATAATAATAGTAATATGTACATATATATATATATAT [XGTACX_site7437],10.2 ± 0.53
9,CATTTATATATATACACACACACAAAAAAAAAAAAA [CACACA_site2645],8.44 ± 0.49
10,ATGGGACATATATATACACACATATATATATATATA [CACACA_site1202],10 ± 0.21
11,AAAAATAAAAAATATAAAAATATAAAAATATAAAAA [XGTACX_negctrl_site51],8.32 ± 0.38
12,AATAATGTATGAAATAAACACACAAGTAAGTACATA [CACACA_site8776],8.85 ± 0.39
13,ATATATATATATATATGTACTTATTTATTTTATATA [XGTACX_site8810],10.2 ± 0.24
14,AGTATATATACACAAGGGGAATACATATACAAAATT [TGCATGCA_negctrl_site244],8.89 ± 0.39
15,TTTTTCAGAAAAGAAACACACATATAAATATTTATA [CACACA_site7170],8.47 ± 0.46
16,AATATACAAAATAAATAAAATATATATATATATATA [CACACA_negctrl_site216],10.2 ± 0.28
17,AAAACAAAATAGGGAACACACACATGTCAATATATA [CACACA_site8834],8.88 ± 0.41
18,ATATAAAAAAAAAATTGTACAAAAATATATACATAT [XGTACX_site469],8.53 ± 0.42
19,ATAATATATAATATAGTGCATTATTTATTAATTAAT [GTGCAC_site9852],8.56 ± 0.085
20,AAATAATATATGAATGCACACAGTAAAAATTAAAGA [CACACA_site2252],8.94 ± 0.35
21,ATATATATATATATATGTACATATTATTCTCATTGT [XGTACX_site6259],9.88 ± 0.28
22,CTTTTAAATTATTTTTGTACATAATTATATATATAT [XGTACX_site4128],9.4 ± 0.32

row,Sequence,gcPBM binding intensity (ln)
1,GATATTCATTATATATGTACATATATGTAATATATA [XGTACX_site2210],8.55 ± 0.24
2,TATTTAATTACATGAACACACATTATGTATTTTTAA [CACACA_site2962],8.3 ± 0.3
3,TATATATGTTAAAACGTGCACATATATATATATATA [GTGCAC_site9589],10.2 ± 0.21
4,TATAATATAAAATATGCACACATTGGAATGGGAGAA [CACACA_site3746],8.97 ± 0.35
5,ATTAGCTACAAACAAAGGCTACCTATAGCAAGAGGG [GTGCAC_negctrl_site33],8.84 ± 0.39
6,TTTATATTTATATATACACACATATACATCCTATTT [CACACA_site3079],8.54 ± 0.31
7,ATCATATTTTTATGTGTGCACTTTTTTTTTTTTTTT [GTGCAC_site9555],9.02 ± 0.099
8,GTTGCAATTAACACTAGTACATATAAGTAGTTTATT [XGTACX_site2063],8.72 ± 0.18
9,ACAAATAAGTTTTATACACACATATAAGTAAATACA [CACACA_site4157],8.57 ± 0.29
10,TTTTTTTTTTTTTTTTTTTTTTTATGTTCTTAAAAA [GTGCAC_negctrl_site62],8.02 ± 0.67
11,TATATATTAGAAGATAGTACATATATATTTATTAAT [XGTACX_site1011],8.53 ± 0.24
12,GTGTGTTGTATATACTGTACATACTTTATATATAGT [XGTACX_site1876],8.63
13,TATAATTATATTTGGAGTACAAATTTTTTTTTTTTT [XGTACX_site7494],8.3 ± 0.32
14,AATATTTTACAATACACATGCAAATAATATTCTAAA [TGCATGCA_site618],8.63 ± 0.39
15,TACATATACATATACACACACACACCCAAATAAATA [CACACA_site1344],8.86 ± 0.51
16,AAGAAAAGCAAACAAGTGCATAATAACAAAAAAAAT [GTGCAC_site9725],9.13 ± 0.46
17,AAATAAAATAAAAACATGCACACTTTATTTTTTTTA [CACACA_site2800],8.49 ± 0.26
18,CTTTTTTTTTTGGGGGTGCATGCAAGACATATATTT [GTGCAC_site9660],10.51 ± 0.028
19,TAAAAAATAAGATATACACACATATATATATATATA [CACACA_site2324],10.2 ± 0.42
20,ATATATTTTAATTGTTGTACATATTAAATAAATAGG [XGTACX_site2311],8.47 ± 0.49
21,ATGAAGATTTAAAAATGTACATATGATCTATGTCCT [XGTACX_site8409],8.38 ± 0.36
22,TTATATTAAACAAACACACACATATATATATATATA [CACACA_site2382],10.1 ± 0.47

row,Sequence,gcPBM binding intensity (ln)
1,TATAATATATTTATATGTACTTATTTATTTATATAT [XGTACX_site6519],8.39 ± 0.34
2,CGCTCTCTTTAATATTGTACATATATATTATATATA [XGTACX_site7017],8.77 ± 0.35
3,AAATGTACAGGACGCACACACATATTTATATTTATA [CACACA_site7689],8.55 ± 0.33
4,TATTTTTAAATATAAAGTACTTATATTAACTACGAA [XGTACX_site1524],8.27 ± 0.29
5,TTAAAAAGAAAGTTCACACACATATATATGACGGAA [CACACA_site2602],8.93 ± 0.45
6,AAAAAAAAAAAAAATATATATATATATATATATATA [CACACA_negctrl_site540],10.2 ± 0.2
7,AGCCTCGGGGTCATATATATATATATATATATATAT [CACACA_negctrl_site512],10.2 ± 0.53
8,AACAATTATTGTAATGCATGCACTGAATATAGAAAG [TGCATGCA_site889],10.3 ± 0.24
9,AAATGTTATATATAATGTACTTGTAAGAACGTTCCT [XGTACX_site2840],8.67 ± 0.45
10,TAATTCGCAAAAGAAAGAAATTAAGAAAAAGAAAAA [XGTACX_negctrl_site614],8.32 ± 0.68
11,CATATGTATTTATTCACACATATATATATATATATA [CACACA_site4207],10.2 ± 0.4
12,AGGTAGTTCTGTATCACACACATATATATATATATA [CACACA_site2214],10.3 ± 0.47
13,AGTTCAGAATTGAATAGTACATAAATATAACAAAAT [XGTACX_site650],8.88 ± 0.36
14,ATATATATATATATATGTACTCATATTTTATTATTT [XGTACX_site898],10.1 ± 0.3
15,GTTTGGTGGTGTTTTGGTACGTACGGGGGTGTATGT [XGTACX_site1211],9.66 ± 0.2
16,ATGTTTATTTATTTATGTACTTATATATTTATATAT [XGTACX_site7924],8.78 ± 0.34
17,GTTATTAAATAATTCACACACATATATATATATATA [CACACA_site2260],10.3 ± 0.45
18,TGTTGTTACAGATATACACACATATATATATTATAT [CACACA_site5342],8.55 ± 0.41
19,CATTATTATTAACATACACACGTGTTATATACCCCC [CACACA_site9365],10.2 ± 0.41
20,ATTAAAATATAAGTCACACATATATATATATATATA [CACACA_site6145],10.2 ± 0.33
21,TTAAGATCCTAAAAAACACACAATTGTGAATAATAA [CACACA_site3872],8.69 ± 0.53
22,TTTTAAATATGCCATACACACTACTATATAATAAAT [CACACA_site5119],8.58 ± 0.34

row,Sequence,gcPBM binding intensity (ln)
1,TCAAAAATAAAGATCACACATATATATATATATATA [CACACA_site4381],10.2 ± 0.35
2,CAAAAATAATAGAATACATGCAAAAATAAATGTATA [TGCATGCA_site196],9 ± 0.071
3,TATAACAAAATATTCACACATATAAGTAAATAAAGG [CACACA_site5777],8.73 ± 0.28
4,AATATTTTTTTTTAAACATGCATATTTGCATTACCC [TGCATGCA_site437],8.58 ± 0.41
5,AACTTACTTGGACATACACACATATAGATTTATATA [CACACA_site7412],8.84 ± 0.3
6,CTGTGTTTTGGTTGTACACACGCTACATTCTATATT [CACACA_site2698],9.16 ± 0.28
7,ATTATTATATAGTGTGCATGCAATATTAATAAAACC [TGCATGCA_site245],10.3 ± 0.4
8,TATATACTCAAACACACACACACATACACAGACATA [CACACA_site5025],8.77 ± 0.57
9,AAAGTAAAAGAAAGCACACACACATGGATTTATGTA [CACACA_site5997],8.53 ± 0.49
10,ATGGAAATAAAAAAAAAAAAAAAAAAAAATATATAT [GTGCAC_negctrl_site67],8.36 ± 0.33
11,TAGAAAAAAATAGATGCATGCAATGAATGAATAATA [TGCATGCA_site14],10.3 ± 0.17
12,TATAATAATAATTATTGTACGATTAGGTTAATTCAT [XGTACX_site1984],8.37 ± 0.23
13,TAATTGTACACATGCACACACAAATATTATAGATGT [CACACA_site6528],8.99 ± 0.37
14,GGTATACGCAAGTATACACACATATATATATATATA [CACACA_site3240],10.1 ± 0.47
15,TGCAAAAAAAAAAAAAAAAAATATATGGAAATATAT [GTGCAC_negctrl_site257],8.54 ± 0.19
16,TAATATACATATATATGTACATATATATATATATAT [XGTACX_site2684],9.93 ± 0.35
17,ATTTTTTCATATTCTACACACGTGAACAAATGTGTC [CACACA_site3007],8.69 ± 0.36
18,AAAAATTTTATATTCACACACATATTTATATTTATA [CACACA_site6439],8.25 ± 0.27
19,TACACAAGCAGACACACACACATATATATATATATA [CACACA_site1270],10.1 ± 0.53
20,AAAATTATATATTATAGTACATAAAATTTTGATATA [XGTACX_site994],8.39 ± 0.35
21,AATTAAATTATAAGCACACACATATATATATATATA [CACACA_site3351],10.2 ± 0.32
22,CACACCCACAAAAACACACACAAAGGTGTTCTTATA [CACACA_site1293],9.43 ± 0.64
